Source: the supplement of paper PMC3414501
Counter-ions that a name gives are not always drawn.

Columns and labels:
[1] = tested on: S. cerevisiae SK1 pCDA2-eGFP (USY613), sporulating; test: CDA2-GFP sporulation assay sensitivity score (z-score vs DMSO controls); higher = stronger inhibition of sporulation, active = hit call of the paper;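 also: active if sensitivity score above 5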
[2] = tested on: S. cerevisiae AD1-9 (efflux-pump deficient), vegetative growth in YPD; test: growth sensitivity score (doubling time z-score vs DMSO controls); higher = slower growth, strongly negative scores also mark growth inhibition (complete suppression), active = hit call of the paper
In short: (§1)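 Yeast (Saccharomyces cerevisiae BY4741 and AD1-9) was grown in rich medium in microtiter plates from a starting OD600 of 0.065, with optical density read every 15 min over 24 hours. The growth sensitivity score was the difference between compound and solvent-only means, divided by the solvent-only standard deviation. Every experiment had eight solvent-only wells.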

[3] = tested on: S. cerevisiae BY4741 (wild-type), vegetative growth in YPD; test: as above
In short: as §1

[4] = stock concentration (mM, diluted 1:100): 10
[5] = stock concentration (mM, diluted 1:100): 19.9
[6] = stock concentration (mM, diluted 1:100): 7.3
[7] = stock concentration (mM, diluted 1:100): 8.7
[8] = stock concentration (mM, diluted 1:100): 9.8
[9] = stock concentration (mM, diluted 1:100): 10.1
[10] = stock concentration (mM, diluted 1:100): 7.6

C[C@]12Cc3c[nH]nc3C[C@@H]1CC[C@@H]1[C@@H]2CC[C@@]2(C)[C@H]1CC[C@]2(C)O [Stanozolol]
CDA2-GFP sporulation assay sensitivity score [1, 4]: -4.38 (inactive)
growth sensitivity score [2, 4]: 9.25 (active)
growth sensitivity score [3, 4]: 1.13 (inactive)

COc1cccc(C2(O)CCCCC2CN(C)C)c1 (stereo not drawn) [Tramadol]
CDA2-GFP sporulation assay sensitivity score [1, 4]: 0.06 (inactive)
growth sensitivity score [2, 4]: -0.93 (inactive)
growth sensitivity score [3, 4]: -0.39 (inactive)

C[C@]12CC[C@H]3[C@@H](CCC4=CC(=O)CC[C@@]43C)[C@@H]1CC[C@@H]2O [Testosterone]
CDA2-GFP sporulation assay sensitivity score [1, 4]: 21.1 (active)
growth sensitivity score [2, 4]: 44.5 (active)
growth sensitivity score [3, 4]: 4.61 (active)

NCCc1ccccn1 [2-(2-aminoethyl)pyridine]
CDA2-GFP sporulation assay sensitivity score [1, 4]: -1.07 (inactive)
growth sensitivity score [2, 4]: -0.62 (inactive)
growth sensitivity score [3, 4]: -1.35 (inactive)

CNC(=O)Oc1ccc2c(c1)[C@]1(C)CCN(C)[C@@H]1N2C [Physostigmine]
CDA2-GFP sporulation assay sensitivity score [1, 4]: 0.21 (inactive)
growth sensitivity score [2, 4]: -0.52 (inactive)
growth sensitivity score [3, 4]: -1.51 (inactive)

C=C1C[C@@H]2[C@H](CC[C@]3(C)C(=O)CC[C@@H]23)[C@@]2(C)C=CC(=O)C=C12 [Exemestane]
CDA2-GFP sporulation assay sensitivity score [1, 4]: 7.73 (active)
growth sensitivity score [2, 4]: 4.58 (active)
growth sensitivity score [3, 4]: 0.77 (inactive)

Cc1ccc(-c2nc3ccc(C)cn3c2CC(=O)N(C)C)cc1 [Zolpidem tartrate]
CDA2-GFP sporulation assay sensitivity score [1, 5]: 1.79 (inactive)
growth sensitivity score [2, 5]: -1.48 (inactive)
growth sensitivity score [3, 5]: -0.6 (inactive)

CN1[C@@H]2CC(OC(=O)[C@H](CO)c3ccccc3)C[C@H]1[C@@H]1O[C@@H]12 (stereo partly drawn)
CDA2-GFP sporulation assay sensitivity score [1, 6]: -0.1 (inactive)
growth sensitivity score [2, 6]: -1.56 (inactive)
growth sensitivity score [3, 6]: -0.06 (inactive)

O=C1CN=C(c2ccccc2)c2cc([N+](=O)[O-])ccc2N1 [Nitrazepam]
CDA2-GFP sporulation assay sensitivity score [1, 4]: -0.69 (inactive)
growth sensitivity score [2, 4]: 8.16 (active)
growth sensitivity score [3, 4]: 2.01 (active)

c1cncc([C@@H]2CCCN2)c1 [Nornicotine]
CDA2-GFP sporulation assay sensitivity score [1, 4]: 2.1 (inactive)
growth sensitivity score [2, 4]: -0.25 (inactive)
growth sensitivity score [3, 4]: 0.91 (inactive)

COc1ccc2[nH]cc(CCN)c2c1 [5-Methoxytryptamine]
CDA2-GFP sporulation assay sensitivity score [1, 4]: 3.61 (inactive)
growth sensitivity score [2, 4]: -1.13 (inactive)
growth sensitivity score [3, 4]: 0.09 (inactive)

CC(NC(C)(C)C)C(=O)c1cccc(Cl)c1 (stereo not drawn) [Bupropion hydrochloride]
CDA2-GFP sporulation assay sensitivity score [1, 7]: 3.2 (inactive)
growth sensitivity score [2, 7]: -0.08 (inactive)
growth sensitivity score [3, 7]: -0.87 (inactive)

Cc1nnc2n1-c1ccc(Cl)cc1C(c1ccccc1)=NC2 [Alprazolam]
CDA2-GFP sporulation assay sensitivity score [1, 4]: 0.37 (inactive)
growth sensitivity score [2, 4]: 5.38 (active)
growth sensitivity score [3, 4]: 0.23 (inactive)

NC(=O)C[S+]([O-])C(c1ccccc1)c1ccccc1 (stereo not drawn) [Modafinil]
CDA2-GFP sporulation assay sensitivity score [1, 4]: -0.48 (inactive)
growth sensitivity score [2, 4]: -1.24 (inactive)
growth sensitivity score [3, 4]: -1.13 (inactive)

O=C(O)C(Cl)Cl [Dichloroacetic acid]
CDA2-GFP sporulation assay sensitivity score [1, 4]: 1.21 (inactive)
growth sensitivity score [2, 4]: 0.15 (inactive)
growth sensitivity score [3, 4]: -0.8 (inactive)

CN1CC[C@]2(c3cccc(O)c3)Cc3nc4ccccc4cc3C[C@H]2C1
CDA2-GFP sporulation assay sensitivity score [1, 8]: 5.85 (inactive)
growth sensitivity score [2, 8]: -2.02
growth sensitivity score [3, 8]: 0.13 (inactive)

COc1cc2c(cc1OC)[C@@]13CCN4CC5=CCO[C@H]6CC(=O)N2[C@H]1[C@H]6[C@H]5C[C@H]43 [Brucine]
CDA2-GFP sporulation assay sensitivity score [1, 4]: -1.75 (inactive)
growth sensitivity score [2, 4]: -0.99 (inactive)
growth sensitivity score [3, 4]: 0.41 (inactive)

C[C@]12CCC(=O)C[C@@H]1CC[C@@H]1[C@@H]2CC[C@@]2(C)[C@H]1CC[C@]2(C)O [Mestanolone]
CDA2-GFP sporulation assay sensitivity score [1, 9]: 0.79 (inactive)
growth sensitivity score [2, 9]: 2.2 (active)
growth sensitivity score [3, 9]: -0.15 (inactive)

CCOC(=O)c1cncn1[C@H](C)c1ccccc1 [Etomidate]
CDA2-GFP sporulation assay sensitivity score [1, 9]: 6.33 (active)
growth sensitivity score [2, 9]: 7.78 (active)
growth sensitivity score [3, 9]: 2.21 (active)

C=C(C)CN1CC[C@]23c4c5ccc(O)c4O[C@H]2c2[nH]c4ccccc4c2C[C@@]3(O)C1C5
CDA2-GFP sporulation assay sensitivity score [1, 9]: 4.94 (inactive)
growth sensitivity score [2, 9]: 11.1 (active)
growth sensitivity score [3, 9]: 0.61 (inactive)

O=C1Nc2ccc(Cl)cc2C(c2ccccc2Cl)=NC1O (stereo not drawn) [Lorazepam]
CDA2-GFP sporulation assay sensitivity score [1, 4]: 5 (inactive)
growth sensitivity score [2, 4]: 2.16 (active)
growth sensitivity score [3, 4]: -0.91 (inactive)

CCCN1C[C@H](CSC)C[C@@H]2c3cccc4[nH]cc(c34)C[C@H]21 [Pergolide mesylate]
growth sensitivity score [2, 4]: 3.13 (active)
growth sensitivity score [3, 4]: 2.05 (active)

O=c1c2ccccc2[se]n1-c1ccccc1 [Ebselen]
growth sensitivity score [2, 4]: -16.9

CN1CC[C@]23CCCC[C@H]2[C@H]1Cc1ccc(O)cc13 [Levorphanol tartrate]
CDA2-GFP sporulation assay sensitivity score [1, 10]: -2.67 (inactive)
growth sensitivity score [2, 10]: -1.11 (inactive)
growth sensitivity score [3, 10]: -0.24 (inactive)

C[C@H]1CCC[C@H](O)CCCCCc2cc(O)cc(O)c2C(=O)O1 [Zeranol]
CDA2-GFP sporulation assay sensitivity score [1, 4]: -2.75 (inactive)
growth sensitivity score [2, 4]: 18.3 (active)
growth sensitivity score [3, 4]: 1.77 (inactive)

NC1=NC(=O)C(c2ccccc2)O1 (stereo not drawn) [Pemoline]
CDA2-GFP sporulation assay sensitivity score [1, 4]: 0.99 (inactive)
growth sensitivity score [2, 4]: 0.67 (inactive)
growth sensitivity score [3, 4]: -1.83 (inactive)

c1ccc2c3c([nH]c2c1)CNCC3 [Tryptoline]
CDA2-GFP sporulation assay sensitivity score [1, 4]: 11.7 (active)
growth sensitivity score [2, 4]: -1.27 (inactive)
growth sensitivity score [3, 4]: -1.07 (inactive)
